Activity calls are given as the source filed them. How the source made its calls: active means hit-call score of the fitted dose curve at least 0.9, where 1 is the maximum; inactive means score below 0.9.

Experimental findings from PubChem BioAssay (EPA / NIEHS) are described below.

Experiment [1] is described as follows: ATG_CMV_CIS: Attagene CIS-FACTORIAL HepG2 Assay for human CMV (Internal Marker) (AID 2282928).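 Further: endpoint acts as a background internal control marker rather than a target.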 Particulars: HepG2 CMV promoter reporter, transcription factor profiling; actives raise or lower the signal. The gist of the method: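 24 h chemical treatment, HepG2 with transient multi-reporter transfection; RNA → oligo(dT) RT → PCR → 6-FAM extension → HpaI digest → CE fluorescence. Bidirectional fit, DMSO negative control.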

Experiment [2] can be described thus: ATG_M_32_CIS: Attagene CIS-FACTORIAL HepG2 Assay for M32 Transcription Factor (Internal Marker) (AID 2282949).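 Further: background control marker of the multiplexed CIS panel rather than a real target.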 Particulars: HepG2 Attagene cis-factorial M32 reporter, mRNA; actives raise or lower the signal. Put shortly: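 HepG2 human liver cells transiently transfected with cis-promoter-driven multiple reporter transcription units, dosed 24 h. Reporter mRNA quantified by RT-PCR, FAM-labelled primer extension, HpaI digest and capillary electrophoresis; bidirectional fit versus DMSO baseline.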

The target in experiment [3] is Hepatocyte nuclear factor 6 (Homo sapiens) (UniProt Q9UBC0). Put plainly: ATG_HNF6_CIS: Attagene CIS-FACTORIAL HepG2 Assay for human Hepatocyte Nuclear Factor 6 (HNF6) (AID 2282952). Particulars: HepG2 Attagene cis-factorial HNF6 reporter transcription; actives raise or lower the signal. Put shortly: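 Endogenous factor activity read in transiently transfected HepG2 via promoter-regulated reporter transcripts. RNA harvested 24 h post-dosing, reverse-transcribed, PCR-amplified, FAM-labelled, HpaI-digested and resolved by capillary electrophoresis; fitted in both directions against DMSO.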
Sequence of Hepatocyte nuclear factor 6 (Homo sapiens) (Q9UBC0 whole entry, looked up): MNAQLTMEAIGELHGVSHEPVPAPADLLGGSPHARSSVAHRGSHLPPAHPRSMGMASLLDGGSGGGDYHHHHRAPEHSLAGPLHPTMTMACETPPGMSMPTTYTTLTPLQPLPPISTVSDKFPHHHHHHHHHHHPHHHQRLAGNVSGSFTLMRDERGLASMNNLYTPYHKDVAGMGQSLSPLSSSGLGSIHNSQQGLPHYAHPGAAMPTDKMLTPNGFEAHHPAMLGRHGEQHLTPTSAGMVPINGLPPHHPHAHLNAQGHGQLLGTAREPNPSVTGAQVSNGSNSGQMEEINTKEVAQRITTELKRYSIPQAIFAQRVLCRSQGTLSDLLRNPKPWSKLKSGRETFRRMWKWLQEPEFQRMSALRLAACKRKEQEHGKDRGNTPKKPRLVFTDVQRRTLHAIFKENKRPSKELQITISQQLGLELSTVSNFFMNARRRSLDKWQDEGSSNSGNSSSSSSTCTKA

The target of experiment [4] is Heat shock factor protein 1 (Homo sapiens) (UniProt Q00613). In words: ATG_HSE_CIS: Attagene CIS-FACTORIAL HepG2 Assay for human Heat Shock Transcription Factor 1 (HSE) (AID 2282953). Particulars: HepG2 HSE cis-reporter, Attagene RNA transcription; actives raise or lower the signal. The gist of the method: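 Read-out: fluorescence of reporter-specific RT-PCR fragments separated by capillary electrophoresis. HepG2 carrying transfected cis-element reporter units; 24 h dosing; activity fitted in both directions relative to DMSO baseline.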
Sequence of Heat shock factor protein 1 (Homo sapiens) (Q00613 whole entry, looked up, the tested form may be a part): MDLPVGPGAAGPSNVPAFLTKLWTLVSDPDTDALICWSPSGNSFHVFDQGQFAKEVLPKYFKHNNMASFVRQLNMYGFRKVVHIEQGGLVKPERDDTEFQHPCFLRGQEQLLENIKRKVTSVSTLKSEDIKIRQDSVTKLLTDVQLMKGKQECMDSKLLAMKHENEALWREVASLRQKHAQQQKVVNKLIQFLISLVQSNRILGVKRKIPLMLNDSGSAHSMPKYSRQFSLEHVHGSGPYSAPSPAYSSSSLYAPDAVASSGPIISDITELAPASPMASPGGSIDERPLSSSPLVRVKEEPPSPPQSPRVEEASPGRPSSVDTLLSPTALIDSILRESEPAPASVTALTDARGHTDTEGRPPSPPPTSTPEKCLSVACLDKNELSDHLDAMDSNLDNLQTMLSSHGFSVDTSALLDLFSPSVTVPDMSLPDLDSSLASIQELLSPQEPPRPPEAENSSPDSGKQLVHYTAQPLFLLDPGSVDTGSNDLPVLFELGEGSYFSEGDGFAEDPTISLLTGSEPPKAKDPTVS

The nature of experiment [5]: ATG_RORE_CIS: Attagene CIS-FACTORIAL HepG2 Assay for human RAR-related Orphan Receptor Element (RORE) (AID 2282959). Particulars: HepG2 Attagene cis-factorial RORE reporter, mRNA; actives raise or lower the signal. The gist of the method:
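Fluorescence intensity of reporter-specific cDNA fragments, separated by capillary electrophoresis, gives the signal. Source: HepG2 liver cells transiently transfected with cis-element reporters and exposed 24 h; DMSO-normalized bidirectional fit.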

Experiment [6] has as its target Signal transducer and activator of transcription 3 (Homo sapiens) (UniProt P40763). In words: ATG_STAT3_CIS: Attagene CIS-FACTORIAL HepG2 Assay for human Signal Transducer and Activator of Transcription 3 (STAT3) (AID 2282963). Particulars: HepG2, Attagene cis-factorial STAT3 reporter transcription; actives raise or lower the signal. Put shortly: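 HepG2, MRTU-transfected, 24 h dosing. RNA → RT → PCR → FAM label → HpaI → CE. Bidirectional fit vs DMSO.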

Experiment [7] in a line: ATG_TA_CIS: Attagene CIS-FACTORIAL HepG2 Assay for human TA Basal Promoter (AID 2282964). Conditions: HepG2 Attagene CIS-factorial TA basal promoter reporter; actives raise or lower the signal. Put shortly: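 Transfected HepG2, 24 h compound exposure; RNA → RT-PCR → FAM primer extension → HpaI cut → CE fluorescence. Gain/loss-of-signal fitted against DMSO negative control. Background-control readout.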

A short description of experiment [8]: ATG_TCF_b_cat_CIS: Attagene CIS-FACTORIAL HepG2 Assay for human T-Cell-Factor with beta-catenin (TCF/b-cat) (AID 2282965). Conditions: HepG2 TCF/beta-catenin cis-reporter transcription, actives raise or lower the signal. Put shortly:
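HepG2 cells transiently transfected with multiple cis-promoter-regulated reporter transcription units, so endogenous transcription factor activity is measured. Reporter mRNA read 24 hours after dosing by RT-PCR, fluorescent labelling and capillary electrophoresis; bidirectional fitting against DMSO.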

Experiment [9] in a line: ATG_TAL_CIS: Attagene CIS-FACTORIAL HepG2 Assay for human TAL Basal Promoter (AID 2282966).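 Further: background control endpoint measuring basal TAL promoter reporter mRNA not a specific factor.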 Particulars: HepG2 Attagene cis-factorial TAL promoter reporter; actives raise or lower the signal. The gist of the method: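 Background-control endpoint: basal TAL promoter reporter transcripts in transiently transfected HepG2, measured 24 h after dosing. Read-out by RT-PCR with fluorescent primer extension and capillary electrophoresis; gain or loss of signal fitted relative to DMSO.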

The nature of experiment [10]: ATG_TGFb_CIS: Attagene CIS-FACTORIAL HepG2 Assay for human Transforming Growth Factor (TGF) (AID 2282967). Particulars: HepG2 Attagene CIS TGFb reporter, mRNA transcription; actives raise or lower the signal. The gist of the method:
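Readout: fluorescently labeled reporter cDNA fragments resolved by capillary electrophoresis after RT-PCR. Transfected HepG2 cells dosed for 24 h; endogenous TF activity at TGFB1-linked cis element; gain or loss fitted relative to DMSO.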

Experiment [11] in a line: ATG_VDRE_CIS: Attagene CIS-FACTORIAL HepG2 Assay for human Vitamin D Receptor Element (VDRE) (AID 2282968). Particulars: HepG2 VDRE cis-reporter transcription, actives raise or lower the signal. The gist of the method:
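Steps: transfect HepG2 with multiple reporter transcription units; dose chemicals 24 h; isolate RNA; RT-PCR; label with 6-FAM primer extension; HpaI digest; capillary electrophoresis. Curves fitted both directions against DMSO.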

The target in experiment [12] is X-box-binding protein 1 (Homo sapiens) (UniProt P17861). In words: ATG_Xbp1_CIS: Attagene CIS-FACTORIAL HepG2 Assay for human X-box Binding Protein 1 (XBP1) (AID 2282972). Particulars: HepG2 XBP1 cis-element reporter, Attagene multiplex; actives raise or lower the signal. Put shortly: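 Multiplexed cis-reporter readout in transfected HepG2 liver cells. Exposure lasted 24 hours. Activity in either direction was fitted against DMSO as negative control and baseline.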
Sequence of X-box-binding protein 1 (Homo sapiens) (P17861 whole entry, looked up): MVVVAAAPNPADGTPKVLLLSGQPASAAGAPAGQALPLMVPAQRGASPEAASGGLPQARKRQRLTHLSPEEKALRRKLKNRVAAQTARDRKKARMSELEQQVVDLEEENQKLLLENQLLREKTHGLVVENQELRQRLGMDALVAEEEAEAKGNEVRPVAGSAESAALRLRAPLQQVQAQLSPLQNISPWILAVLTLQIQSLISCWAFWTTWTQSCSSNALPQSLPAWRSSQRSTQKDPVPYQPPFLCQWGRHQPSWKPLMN

Experiment [13] concerns the target Transcriptional activator Myb (Homo sapiens) (UniProt P10242). Put plainly: ATG_Myb_CIS: Attagene CIS-FACTORIAL HepG2 Assay for human Myeloblastosis (Myb) Proto-Oncogene Transcription Factor (AID 2282986). Particulars: HepG2 Attagene CIS-FACTORIAL Myb reporter transcription; actives raise or lower the signal. The gist of the method: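 Fluorescence signals from capillary electrophoresis of RT-PCR-amplified reporter cDNA give the read-out. Cells: HepG2 transfected with multiple cis-regulated reporter units. Exposure lasts 24 hours; DMSO defines baseline for gain or loss of signal.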

Experiment [14] addresses Nuclear respiratory factor 1 (Homo sapiens) (UniProt Q16656). In words: ATG_NRF1_CIS: Attagene CIS-FACTORIAL HepG2 Assay for human Nuclear Respiratory Factor 1 (NRF1) Orphan Gene (AID 2282987). Particulars: HepG2 NRF1 cis-element reporter, Attagene multiplex; actives raise or lower the signal. Put shortly:
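Transcriptional reporter readout, one component of a 52-endpoint multiplexed HepG2 panel. Exposure 24 h; mRNA detected via RT-PCR and fluorescent capillary electrophoresis; fitting in both directions against DMSO.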

For experiment [15], the target named is Myc proto-oncogene protein (Homo sapiens) (UniProt P01106). Put plainly: ATG_Myc_CIS: Attagene CIS-FACTORIAL HepG2 Assay for human Myelocytomatosis (Myc) Proto-Oncogene Transcription Factor (AID 2282990). Particulars: HepG2, Attagene cis-reporter transcription factor activity; actives raise or lower the signal. Put shortly: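 HepG2 cells transiently transfected with multiple cis-promoter-driven reporter transcription units, so endogenous TF activity is read. After 24 h compound exposure, reporter mRNA was quantified by RT-PCR, 6-FAM labelling, HpaI digestion and capillary electrophoresis; bidirectional fit versus DMSO.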
Sequence of Myc proto-oncogene protein (Homo sapiens) (P01106 whole entry, looked up): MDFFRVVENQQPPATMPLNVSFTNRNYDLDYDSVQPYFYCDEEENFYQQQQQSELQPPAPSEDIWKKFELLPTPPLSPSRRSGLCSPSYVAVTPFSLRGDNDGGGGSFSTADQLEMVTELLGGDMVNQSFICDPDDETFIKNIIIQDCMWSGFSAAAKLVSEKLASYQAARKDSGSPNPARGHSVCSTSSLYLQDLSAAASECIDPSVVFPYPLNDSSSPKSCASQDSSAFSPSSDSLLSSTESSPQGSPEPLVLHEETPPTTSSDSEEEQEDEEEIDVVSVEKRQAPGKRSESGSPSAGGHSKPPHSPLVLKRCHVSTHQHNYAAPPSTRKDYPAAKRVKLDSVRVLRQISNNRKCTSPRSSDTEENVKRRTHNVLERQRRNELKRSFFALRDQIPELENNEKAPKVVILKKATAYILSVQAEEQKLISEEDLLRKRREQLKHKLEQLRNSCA

Experiment [16] is described as follows: ATG_NF_kB_CIS: Attagene CIS-FACTORIAL HepG2 Assay for human Nuclear Factor Kappa B (NF-kB) (AID 2282991). Conditions: HepG2 Attagene cis-factorial NF-kB reporter mRNA; actives raise or lower the signal. The gist of the method: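 HepG2, transient multi-reporter transfection, cis promoter elements (endogenous TFs). 24 h exposure. Total RNA → RT → PCR → 6-FAM label → HpaI → CE. Gain/loss vs DMSO.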

Experiment [17] in a line: ATG_NRF2_ARE_CIS: Attagene CIS-FACTORIAL HepG2 Assay for human Nuclear Factor Erythroid 2 Related Factor 2 (NFR2) response to Antioxidant Response Elements (ARE) (AID 2282992).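 On AC50: reporter mRNA level measured by RT-PCR and capillary electrophoresis fluorescence.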 Conditions: HepG2 Attagene ARE/NRF2 reporter, transcription factor activity; actives raise or lower the signal. The gist of the method: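 Endogenous transcription factor activity in human liver HepG2 cells is tracked via a cis-element-driven reporter within a multiplexed set. mRNA induction is read by RT-PCR and capillary electrophoresis after 24 h, with DMSO as baseline.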

Experiment [18] in a line: ATG_Oct_MLP_CIS: Attagene CIS-FACTORIAL HepG2 Assay for human Octamer-Binding Transcription Factor (Oct) (AID 2282993). Particulars: HepG2 Attagene cis-factorial Oct reporter, mRNA; actives raise or lower the signal. The gist of the method:
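Read-out: reporter mRNA via RT-PCR plus capillary electrophoresis of 6-FAM-labelled fragments. Transiently transfected HepG2, 24 h exposure, endogenous TF activity on cis elements. Gain or loss of signal fitted relative to DMSO.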

Experiment [19] concerns the target Cellular tumor antigen p53 (Homo sapiens) (UniProt P04637). In words: ATG_p53_CIS: Attagene CIS-FACTORIAL HepG2 Assay for human p53 Transcription Factor (AID 2282994). Particulars: HepG2 p53 cis-element reporter, Attagene mRNA; actives raise or lower the signal. Put shortly:
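Steps: transfect HepG2 with multiplexed cis reporter constructs; dose chemicals 24 h; extract RNA, reverse-transcribe, PCR-amplify reporter sequences; FAM-label, HpaI-digest, resolve fragments by CE. Activity fitted both directions relative to DMSO.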

Experiment [20] can be described thus: ATG_ISRE_CIS: Attagene CIS-FACTORIAL HepG2 Assay for human Interferon Regulatory Factor 1 (IRF1) binding to an Interferon-Stimulated Response Element (ISRE) (AID 2282948). Conditions: HepG2 ISRE cis-reporter (Attagene), mRNA transcription readout; actives raise or lower the signal. The gist of the method: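 Multiplexed mRNA reporter readout in human liver HepG2 cells: cis-element-driven reporters transfected, compound added for 24 h, transcripts amplified, fluorescently labelled and sized by capillary electrophoresis; curve fitting bidirectional against DMSO.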

Sequence of Signal transducer and activator of transcription 3 (Homo sapiens) (P40763 whole entry, looked up): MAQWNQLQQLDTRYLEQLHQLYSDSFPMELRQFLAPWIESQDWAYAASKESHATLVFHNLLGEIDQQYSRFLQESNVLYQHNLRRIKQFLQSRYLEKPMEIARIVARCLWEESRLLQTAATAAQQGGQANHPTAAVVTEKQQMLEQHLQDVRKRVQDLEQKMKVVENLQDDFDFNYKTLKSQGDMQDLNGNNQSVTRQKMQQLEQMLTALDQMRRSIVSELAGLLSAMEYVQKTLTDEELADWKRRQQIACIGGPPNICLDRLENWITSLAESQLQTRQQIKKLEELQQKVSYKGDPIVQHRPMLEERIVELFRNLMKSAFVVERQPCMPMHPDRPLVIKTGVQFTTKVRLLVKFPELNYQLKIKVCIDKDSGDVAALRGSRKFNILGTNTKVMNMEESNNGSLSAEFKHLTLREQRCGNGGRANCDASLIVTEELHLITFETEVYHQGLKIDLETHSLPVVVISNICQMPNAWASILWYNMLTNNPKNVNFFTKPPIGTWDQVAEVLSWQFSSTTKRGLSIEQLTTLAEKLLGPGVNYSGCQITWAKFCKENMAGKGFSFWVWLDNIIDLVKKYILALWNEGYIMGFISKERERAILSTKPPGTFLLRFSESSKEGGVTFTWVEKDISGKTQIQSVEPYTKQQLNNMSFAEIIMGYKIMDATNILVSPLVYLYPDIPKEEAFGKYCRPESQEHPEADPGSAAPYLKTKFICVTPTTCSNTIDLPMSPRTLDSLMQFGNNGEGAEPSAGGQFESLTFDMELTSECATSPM
Sequence of Cellular tumor antigen p53 (Homo sapiens) (P04637 whole entry, looked up, the tested form may be a part): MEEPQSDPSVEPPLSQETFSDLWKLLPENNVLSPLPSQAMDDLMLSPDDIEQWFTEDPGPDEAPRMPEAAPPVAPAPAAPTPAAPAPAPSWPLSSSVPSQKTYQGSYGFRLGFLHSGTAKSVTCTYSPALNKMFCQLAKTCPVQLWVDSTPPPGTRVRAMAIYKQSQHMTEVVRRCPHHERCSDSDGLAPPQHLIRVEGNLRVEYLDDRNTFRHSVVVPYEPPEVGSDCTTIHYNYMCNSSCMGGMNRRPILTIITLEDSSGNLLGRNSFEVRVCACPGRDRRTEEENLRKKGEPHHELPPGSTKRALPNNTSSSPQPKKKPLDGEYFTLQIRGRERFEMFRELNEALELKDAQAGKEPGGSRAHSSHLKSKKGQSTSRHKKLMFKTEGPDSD
Sequence of Nuclear respiratory factor 1 (Homo sapiens) (Q16656 whole entry, looked up): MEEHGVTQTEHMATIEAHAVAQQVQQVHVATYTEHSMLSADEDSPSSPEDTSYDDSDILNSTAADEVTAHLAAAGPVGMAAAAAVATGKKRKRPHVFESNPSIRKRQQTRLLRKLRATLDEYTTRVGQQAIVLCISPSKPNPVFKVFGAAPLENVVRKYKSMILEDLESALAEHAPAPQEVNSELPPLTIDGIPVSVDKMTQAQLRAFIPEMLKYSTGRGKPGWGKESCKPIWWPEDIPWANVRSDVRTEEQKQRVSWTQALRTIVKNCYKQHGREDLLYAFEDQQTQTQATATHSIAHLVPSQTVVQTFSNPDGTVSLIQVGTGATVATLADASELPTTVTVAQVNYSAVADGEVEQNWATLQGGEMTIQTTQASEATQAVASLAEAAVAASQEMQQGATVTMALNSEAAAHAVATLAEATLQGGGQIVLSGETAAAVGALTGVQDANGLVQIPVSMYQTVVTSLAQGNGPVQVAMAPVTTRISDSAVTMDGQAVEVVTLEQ
Sequence of Transcriptional activator Myb (Homo sapiens) (P10242 whole entry, looked up): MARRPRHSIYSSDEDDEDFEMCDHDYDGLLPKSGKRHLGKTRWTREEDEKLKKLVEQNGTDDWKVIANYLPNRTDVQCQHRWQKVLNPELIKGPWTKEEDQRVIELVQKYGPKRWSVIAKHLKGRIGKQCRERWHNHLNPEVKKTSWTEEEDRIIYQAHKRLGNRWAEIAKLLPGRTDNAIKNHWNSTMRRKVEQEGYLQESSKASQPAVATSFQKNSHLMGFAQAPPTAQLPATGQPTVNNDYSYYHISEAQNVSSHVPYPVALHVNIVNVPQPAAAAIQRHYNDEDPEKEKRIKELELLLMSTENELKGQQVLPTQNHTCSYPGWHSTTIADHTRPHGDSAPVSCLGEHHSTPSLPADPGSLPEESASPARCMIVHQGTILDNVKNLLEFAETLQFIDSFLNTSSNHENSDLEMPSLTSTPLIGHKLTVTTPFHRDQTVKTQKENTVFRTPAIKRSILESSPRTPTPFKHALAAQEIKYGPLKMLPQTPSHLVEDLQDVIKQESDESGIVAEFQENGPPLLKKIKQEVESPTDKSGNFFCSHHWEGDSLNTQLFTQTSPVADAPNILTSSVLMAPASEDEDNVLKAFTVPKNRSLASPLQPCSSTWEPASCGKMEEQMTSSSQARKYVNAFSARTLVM

For orientation: AC50 means the midpoint of the concentration-response curve, whichever way the signal moves. On to `CSc1nc(N=[N+]=[N-])nc(NC(C)C)n1`, for which the half-maximal activity concentration (AC50) in [1] was 52.8 µM (active); in experiment [17] it was 100 µM (active). Also, the call in experiment [2], in experiment [3], in experiment [4], in experiment [5], in experiment [6] and in experiment [7] was inactive. Besides, the compound was classed as inactive in [8], in experiment [9], in experiment [10], in experiment [11], in [12] and in [13]. Besides, the result in experiment [14], in [15], in [16], in [18] and in experiment [19] was inactive.
As to `C=COCCCl`, the compound was classed as inactive in experiment [1], in [20], in experiment [3], in experiment [4], in [5] and in [6]. Moreover, the outcome in experiment [7], in [8], in [9], in experiment [10], in [11] and in experiment [12] was inactive. For the same compound, the outcome in experiment [13], in [14], in experiment [15], in experiment [16], in experiment [17] and in experiment [18] was inactive. Also, the call in experiment [19] was inactive.
Turning to `CCOC(=O)C1OC1(C)c1ccccc1` (stereo not given), the compound was classed as inactive in experiment [1], in experiment [20], in experiment [3], in experiment [4], in experiment [5] and in [6]. The outcome in [7], in [8], in experiment [9], in [10], in experiment [12] and in experiment [13] was inactive. The compound was called inactive in experiment [14], in experiment [15], in experiment [17], in [18] and in experiment [19].
